High-throughput results from PubChem BioAssay.
Most compounds without a hit are left out; they make up all but 19% or so of the library.
IL-1B inflam inh: inhibitors of inflammasome signaling (IL-1 beta secretion); hit rate 4.7% among 360,000; activity change, % at 57.5 µM; THP-1 LPS/ATP IL-1B secretion, AlphaLISA, 16 h; active compounds read low; AID 743279; in the data active means activity change below about -50%; inconclusive means mostly about -30% to -49%
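Secreted IL-1B measured by AlphaLISA bead assay after 16 h compound exposure of THP-1 cells; compounds (final up to 57.5 uM) added 1 h before LPS (250 ng/mL) and ATP (1.25 mM) stimulation; lower signal means less secretion.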
TGFb inhibitor: blocks TGF-b signaling; HepG2 CAGA-GFP TGF-b/SMAD3 reporter, GFP fluorescence, 18 h; TGF-beta stimulated, 500 pg/mL final; Potency, µM (doses to about 46.1 µM), most hits filed as inhibitors; hit rate 1.2% among 410,000; further: nearly all actives have a fitted effect of over 65% in size
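GFP signal (ex488/em500-530) from TGF-beta-stimulated HEPG2 CAGA-GFP cells, 500 pg/mL final, 18 h at 37 degrees C in DMEM plus 1% FBS, normalized to unstimulated and DMSO-stimulated controls.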
TDP1 cell CPT: growth inhibition of DT40 Tdp1-/-;hTDP1 cells with camptothecin (screen for TDP1 inhibitors) | AID 686979 | Potency, µM (highest dose often 46.2 µM), actives largely listed as inhibitors | hit rate 12% among 420,000 | chicken DT40 Tdp1-/-;hTDP1 cells + 20 nM CPT, ATP luminescence, 48 h; further: nearly all actives have a fitted effect of over 55% in size
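Cell growth measured by CellTiter-Glo luminescence after a minimum 48 h, 37 C compound exposure with 20 nM CPT in Tdp1-knockout DT40 cells stably expressing hTDP1, seeded 400/well; qHTS titration format.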
TDP1 cell noCPT: qHTS for Inhibitors of human tyrosyl-DNA phosphodiesterase 1 (TDP1): qHTS in cells in absence of CPT; DT40 Tdp1-/- hTDP1 cells, no CPT, ATP luminescence, 48 h; Potency, µM (highest dose often 46.2 µM), usual class: inhibitors; hit rate 15% among 420,000; further: nearly all actives have a fitted effect of over 55% in size
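Growth kinetics read by CellTiter-Glo luminescence after ≥48 hr at 37 °C. Cells: DT40 Tdp1-/- stably carrying human TDP1, 400 per well, compound exposure in the absence of CPT (DMSO vehicle).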
HepG2 viability: HepG2 cytotoxicity, counter-screen for TGF-b inhibitors; HepG2 CAGA-GFP viability, ATP luminescence, 18 h; Potency, µM (titrated, usually from 46.1 µM), usual class: cytotoxic; hit rate 0.76% among 410,000; AID 588856
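CellTiter-Glo luminescence gave cytotoxicity after 18 hours at 37 degrees C. The cells were HepG2 CAGA-GFP in 1% FBS DMEM, stimulated with 500 pg/mL TGF-beta after compound addition. %Activity was normalised to no-cell wells (complete cell-killing) and DMSO (no toxicity), and curves were fitted and classified.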
TDP1 inh: blocks human tyrosyl-DNA phosphodiesterase 1 | Q9NUW8 | recombinant TDP1, AlphaScreen DNA substrate cleavage | Potency, µM (highest dose often 130 µM), actives largely listed as inhibitors | hit rate 0.28% among 350,000 | AID 485290; further: nearly all actives have a fitted effect of over 40% in size
Target sequence (Q9NUW8 whole entry, looked up): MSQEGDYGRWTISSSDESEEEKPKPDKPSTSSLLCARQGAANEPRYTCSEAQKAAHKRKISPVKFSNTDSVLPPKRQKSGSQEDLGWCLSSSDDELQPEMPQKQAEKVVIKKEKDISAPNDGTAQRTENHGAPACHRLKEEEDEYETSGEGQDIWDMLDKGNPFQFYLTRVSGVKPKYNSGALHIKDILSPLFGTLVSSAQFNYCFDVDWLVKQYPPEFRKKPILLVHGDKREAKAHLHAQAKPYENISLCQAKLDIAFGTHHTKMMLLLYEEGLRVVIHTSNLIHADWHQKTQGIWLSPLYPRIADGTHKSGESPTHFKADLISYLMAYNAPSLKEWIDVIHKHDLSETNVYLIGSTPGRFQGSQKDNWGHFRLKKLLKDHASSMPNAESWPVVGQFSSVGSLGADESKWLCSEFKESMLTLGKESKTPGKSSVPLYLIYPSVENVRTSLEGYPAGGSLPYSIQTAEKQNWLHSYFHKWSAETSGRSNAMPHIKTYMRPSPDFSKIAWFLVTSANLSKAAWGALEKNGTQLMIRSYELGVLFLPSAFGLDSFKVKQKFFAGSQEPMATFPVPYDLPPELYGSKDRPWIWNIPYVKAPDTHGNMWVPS
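Enzyme-compound mixtures sat 15 min at room temperature, followed by a 5 min reaction with 15 nM final substrate and 10 min with AlphaScreen beads. Recombinant human Tdp1 was used at 1 nM final.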
A number is an active result; [ ] = dose if it differs, or a comment. Unless noted, the call rests on the fitted dose curve; in most records, active means well fitted curve in the direction sought with a large enough effect; inconclusive means small, poorly fitted or top-dose-only effect, or another doubt; inactive means no such curve, though single readings can be large; an effect the other way counts as inactive or inconclusive.

`Cc1ccc(NC(=O)c2cccc(NC(=O)/C=C/c3ccco3)c2)cc1C` gave IL-1B inflam inh inactive, TGFb inhibitor inactive, TDP1 cell CPT inconclusive, TDP1 cell noCPT inconclusive, HepG2 viability inactive and TDP1 inh inactive.
CCNc1ccccc(-c2ccc3ccccc3n2)c1=O was read as IL-1B inflam inh inactive, TGFb inhibitor inactive, TDP1 cell CPT inactive, TDP1 cell noCPT inactive, HepG2 viability inactive and TDP1 inh inactive.
`O=C(CSc1ncnc2scc(-c3ccccc3)c12)N1CCN(Cc2ccc3c(c2)OCO3)CC1` gave IL-1B inflam inh inactive, TGFb inhibitor inactive, TDP1 cell CPT inconclusive, TDP1 cell noCPT 13µM, HepG2 viability inactive and TDP1 inh inactive.
CCOC(=O)c1cc(OC(=O)c2ccc(OC)c(OC)c2)n(-c2ccccc2)n1 was read as TGFb inhibitor inactive, HepG2 viability inactive and TDP1 inh inactive.
Screening Cc1ccc(S(=O)(=O)Nc2ccc(-c3nc4cc(NS(=O)(=O)c5ccc(C)cc5)ccc4o3)cc2)cc1 returned TDP1 inh inactive.
Cn1c(-c2ccccc2)cnc1NCc1cc(Cl)ccc1O was read as IL-1B inflam inh -55, TGFb inhibitor inactive, TDP1 cell CPT inactive, TDP1 cell noCPT inactive and HepG2 viability inactive.
Screening COC(CNC(=O)c1ccc2nc(-c3cccs3)c(-c3cccs3)nc2c1)OC returned IL-1B inflam inh -51, TGFb inhibitor inactive, TDP1 cell CPT 18µM, TDP1 cell noCPT 13µM, HepG2 viability inactive and TDP1 inh inactive.
`COc1ccccc1OCC(O)Cn1c(=N)n(CCN2CCCCC2)c2ccccc21` (stereo unspecified) gave IL-1B inflam inh -53.0, TGFb inhibitor inactive, TDP1 cell CPT inconclusive, TDP1 cell noCPT 16.4µM, HepG2 viability inactive and TDP1 inh inactive.
Cc1ccc(-n2c(=O)[nH]c3cc(C(=O)NCc4ccccc4)ccc3c2=O)cc1 was read as TGFb inhibitor inactive, TDP1 cell CPT inactive, TDP1 cell noCPT inactive, HepG2 viability inactive and TDP1 inh inactive.
`COc1ccc(C(=O)Oc2ccc(C3NC(=O)c4c(sc5c4CCN(C)C5)N3)cc2OC)cc1` (stereo unspecified) gave TGFb inhibitor inactive, TDP1 cell CPT inconclusive, TDP1 cell noCPT 16µM, HepG2 viability inactive and TDP1 inh inactive.
For OC(c1ccc(-c2ccccc2)cc1)c1ncc(-c2ccc(C(F)(F)F)cc2)[nH]1 (stereo unspecified) the results were IL-1B inflam inh inactive, TGFb inhibitor inconclusive, TDP1 cell CPT inconclusive, TDP1 cell noCPT inconclusive and HepG2 viability inactive.
Cc1nn(Cc2ccccc2)c(C)c1/C=N/NC(=O)CNc1cccc(C(F)(F)F)c1 was read as IL-1B inflam inh inactive, TGFb inhibitor inconclusive, TDP1 cell CPT inactive, TDP1 cell noCPT inconclusive, HepG2 viability inactive and TDP1 inh inactive.
For COc1ccc(OC)c(NC(=O)c2ccc3c(c2)c(C)c(C)n3Cc2ccc(F)cc2)c1 the results were TGFb inhibitor inconclusive, TDP1 cell CPT inconclusive, TDP1 cell noCPT 21µM, HepG2 viability inactive and TDP1 inh inactive.
Screening CN(Cc1ccccc1)C(=O)COC(=O)Cc1ccc(Cl)cc1 returned IL-1B inflam inh inactive, TGFb inhibitor inactive, TDP1 cell CPT inactive, TDP1 cell noCPT inactive, HepG2 viability inactive and TDP1 inh inactive.
For Cc1ccc(S(=O)(=O)N2CCN(C(=O)Cc3ccc(S(=O)(=O)N4CCOCC4)s3)CC2)cc1 the results were IL-1B inflam inh inactive, TGFb inhibitor inactive, TDP1 cell CPT inactive, TDP1 cell noCPT inactive, HepG2 viability inactive and TDP1 inh inactive.
O=S(=O)(c1cnc[nH]1)N1CCN(c2ccc(Cl)cc2)CC1 was read as IL-1B inflam inh inactive, TGFb inhibitor inactive, TDP1 cell CPT inactive, TDP1 cell noCPT inactive, HepG2 viability inactive and TDP1 inh inactive.
`CC(=O)Nc1ccccc1-c1nc(CNC(=O)c2ccc(C)cc2)c(C)o1` gave TDP1 cell CPT inactive[9.04 µM] and TDP1 cell noCPT inconclusive.
For CCOc1ccccc1NC(=O)C1CCN(S(=O)(=O)c2ccccc2)CC1 the results were TGFb inhibitor inactive, TDP1 cell CPT inactive, TDP1 cell noCPT inactive and HepG2 viability inactive.
Screening O=C(CSc1nccc2ccccc12)N1CCN(Cc2ccc3c(c2)OCO3)CC1 returned IL-1B inflam inh -81, TGFb inhibitor inactive, TDP1 cell CPT inconclusive, TDP1 cell noCPT inconclusive and HepG2 viability inactive.
`Clc1ccc(CN(CC2CCCO2)C(c2cccs2)c2nnnn2C2CCCC2)cc1` (stereo unspecified) gave IL-1B inflam inh inactive, TGFb inhibitor inactive, TDP1 cell CPT 7.3µM, TDP1 cell noCPT 6.5µM, HepG2 viability inactive and TDP1 inh inactive.
Screening CC(=O)NC(Cc1c[nH]c2ccccc12)C(=O)Nc1ccc2c(c1)OCO2 (stereo unspecified) returned IL-1B inflam inh inactive, TGFb inhibitor inactive, TDP1 cell CPT inactive, TDP1 cell noCPT inactive, HepG2 viability inactive and TDP1 inh inactive.
Screening COC(=O)c1cc2oc3ccccc3c2n1Cc1ccc(Cl)cc1 returned TDP1 cell CPT inconclusive, TDP1 cell noCPT inconclusive, HepG2 viability inactive and TDP1 inh inactive.
`O=C1Nc2ccc(Br)cc2C12NNc1ccccc1O2` (stereo unspecified) gave IL-1B inflam inh inactive, TGFb inhibitor inactive, TDP1 cell CPT inconclusive, TDP1 cell noCPT 18.4µM, HepG2 viability inactive and TDP1 inh inactive.
`CCN1CCC(N(Cc2cccc(OC)c2)C(=O)Nc2cccc(C(F)(F)F)c2)CC1` gave TGFb inhibitor inconclusive, TDP1 cell CPT inconclusive, TDP1 cell noCPT 20.6µM, HepG2 viability 7.08µM and TDP1 inh inactive.
`COCCCNC(=S)N1CCN(c2nc(-c3ccc(F)cc3)cs2)CC1` gave IL-1B inflam inh inconclusive, TGFb inhibitor inconclusive, TDP1 cell CPT inconclusive, TDP1 cell noCPT inconclusive and HepG2 viability inactive.
COc1cc(/C=C(\C#N)C(N)=O)cc(CSc2nc3ccccc3s2)c1O was read as TDP1 cell CPT 15µM, TDP1 cell noCPT 15µM and TDP1 inh inactive.
Screening CC(C)C[C@H]1CN=C(Nc2ccccc2)N1CCC1CCCC1 returned IL-1B inflam inh inactive, TGFb inhibitor inactive, TDP1 cell CPT inconclusive, TDP1 cell noCPT 23µM and HepG2 viability inactive.
